Shown are actives, neighbours in structure and some others; about 11% of the full set was active somewhere.
ALDH1A1 inh = ALDH1A1 (human) enzyme inhibition. P00352. Purified ALDH1A1, NADH fluorescence, propionaldehyde substrate. Potency, µM (top dose mostly 75.3 µM), for the others: at the highest dose activity, negative = inhibition, hits mostly inhibitors. actives 7.3% (n = 220,000). AID 1030; active means well fitted inhibition curve with a large enough effect, not every such curve was filed as active; inconclusive means small, poorly fitted or top-dose-only effect, or another doubt; inactive means no such curve, though single readings can be large or run the other way;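 further: potency means the concentration at half of the fitted maximal effect; plate controls were no enzyme wells and a reference inhibitor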
Target sequence (P00352 whole entry, looked up): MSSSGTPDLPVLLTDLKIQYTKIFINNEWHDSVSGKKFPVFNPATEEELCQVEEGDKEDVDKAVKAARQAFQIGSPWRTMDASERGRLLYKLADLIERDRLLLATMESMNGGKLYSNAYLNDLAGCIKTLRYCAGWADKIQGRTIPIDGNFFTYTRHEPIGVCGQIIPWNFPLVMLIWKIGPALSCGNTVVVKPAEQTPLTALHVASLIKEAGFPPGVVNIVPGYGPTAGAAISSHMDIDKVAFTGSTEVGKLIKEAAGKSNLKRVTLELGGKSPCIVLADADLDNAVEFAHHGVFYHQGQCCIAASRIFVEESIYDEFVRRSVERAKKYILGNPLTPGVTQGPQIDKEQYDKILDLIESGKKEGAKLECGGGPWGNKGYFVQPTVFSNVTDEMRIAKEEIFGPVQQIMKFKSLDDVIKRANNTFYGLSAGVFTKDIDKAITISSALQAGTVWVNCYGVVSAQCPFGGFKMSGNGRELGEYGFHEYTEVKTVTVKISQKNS
RGS12 GoLoco inh = RGS12 GoLoco-Gai1 interaction inhibition; P63096; Gai1:RGS12 GoLoco peptide FP, rhodamine, 10 min; Potency, µM (highest dose often 61.6 µM), without a hit: at the top dose activity, negative = inhibition, most hits filed as inhibitors; AID 880; actives 0.44% (n = 230,000); active means well fitted inhibition curve with a large enough effect, not every such curve was filed as active; inactive means no such curve, though single readings can be large or run the other way; further: potency means the concentration at half of the fitted maximal effect; on the % scale 0 is the no-effect control and ±100 the full control effect; nearly all actives have a fitted effect of over 30% in size
HTT cytoprotect = Huntington cell model cytoprotection by ATP luminescence. PC12 HTT-Q103 induced, cytoprotection, ATP luminescence, 40 h. Potency, µM (highest dose often 56.4 µM), for inactives: cytoprotection (ATP increase), hits mostly activators. actives 0.14% (n = 230,000). AID 1471; further: potency means the concentration at half of the fitted maximal effect; % of control where 0% means no effect; nearly all actives have a fitted effect of over 45% in size
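Huntington model: PC12 line, ecdysone-inducible HTTQ103 exon1–GFP, tebufenozide 100 nM. Test articles in a dose series. Endpoint luminescence from cellular ATP.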
HTT aggregate = inhibitors of mutant huntingtin aggregate formation in PC12 cells; PC12 HttQ103-GFP aggregates, Acumen cytometry, 40 h; Potency, µM (doses to about 46.1 µM), without a hit: top-dose activity change, negative = inhibition, most hits filed as inhibitors; actives 1.1% (n = 220,000); further: potency means the concentration at half of the fitted maximal effect; on the % scale 0 is the no-effect control and ±100 the full control effect; nearly all actives have a fitted effect of over 60% in size
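Using laser scanning cytometry, GFP-positive aggregates were counted after lysis of PC12 cells induced with 100 nM tebufenozide to express HTT exon 1 Q103–GFP. Compounds were tested in titration.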
PNC inhibitor = inhibitors of perinucleolar compartment assembly; PC3M PTB-GFP, PNC prevalence imaging, 16 h; hits give low values; activity change (PNC), negative = inhibition, % at 10 µM; actives 3.1% (n = 140,000); AID 2417;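 active means readout at or below -70, meaning at least 70% loss of cells showing the perinucleolar compartment, a nuclear body marking cancer cells; inconclusive means readout between -30 and a set limit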;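 further: plate controls were DMSO wells for no effect and camptothecin positive control wells for full effect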
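Read-out is percentage of cells bearing a perinucleolar compartment, from automated 20x imaging of fixed, Hoechst-stained PC3M PTB-GFP cells. Cells were seeded 4 h, then exposed 16 h to compound (23 nl of library stock) in duplicate plates.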
HPGD inh = inhibitors of human 15-hydroxyprostaglandin dehydrogenase (HPGD); P15428; purified HPGD, NADH fluorescence kinetic, PGE2 substrate; Potency, µM, without a hit: at the highest dose activity change, negative = inhibition, most hits filed as inhibitors; actives 4.3% (n = 150,000); active means well fitted inhibition curve with a large enough effect, not every such curve was filed as active; inconclusive means small, poorly fitted or top-dose-only effect, or another doubt; inactive means no such curve, though single readings can be large or run the other way; further: potency means the concentration at half of the fitted maximal effect; on the % scale 0 is the no-effect control and ±100 the full control effect
Target sequence (P15428 whole entry, looked up): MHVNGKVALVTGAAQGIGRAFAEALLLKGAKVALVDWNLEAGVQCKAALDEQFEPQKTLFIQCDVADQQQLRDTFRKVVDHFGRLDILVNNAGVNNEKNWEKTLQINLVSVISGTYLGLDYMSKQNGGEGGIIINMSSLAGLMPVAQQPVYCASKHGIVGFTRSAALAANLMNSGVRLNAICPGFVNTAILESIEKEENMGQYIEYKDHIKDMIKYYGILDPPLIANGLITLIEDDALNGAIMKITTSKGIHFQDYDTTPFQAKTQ
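NADH formation kinetics: reaction with 30 uM PGE2 and 1 mM NAD+ (final), 20 nM enzyme, Tris-HCl pH 8 with Tween 20, after 15 min compound preincubation at room temperature. Fluorescence change, last versus first of five reads.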
The depositor's hits bear a star; i = inactive; ? = inconclusive; . = no result given; ! = a repeat was not active; [ ] = remark or other dose. Unless noted, the call rests on the fitted dose curve; in most records, active means well fitted curve in the direction sought with a large enough effect; inconclusive means small, poorly fitted or top-dose-only effect, or another doubt; inactive means no such curve, though single readings can be large; an effect the other way counts as inactive or inconclusive.

SMILES	ALDH1A1 inh	RGS12 GoLoco inh	HTT cytoprotect	HTT aggregate	PNC inhibitor	HPGD inh
CS(=O)(=O)Nc1cccc(-c2cncnc2-n2ccnc2)c1	?	-14%	-12%	.	.	.
CC1=CC2=C(OC1N(C)C)c1cccc3cccc(c13)C2=O (stereo not given)	2.2µM*	18µM*	27%	3%	17	-12%
COc1cc(C(=O)Nc2cc(C(F)(F)F)ccc2Cl)cc(OC)c1OC	-2%	4%	-17%	13%	0	3%
CC(=O)Nc1c(C(=O)N2CCN(c3ccccn3)CC2)cnn1-c1ccc(C)cc1	?	9%	.	?	17	-20%
CCCCC/C=C\C\C=C/C=C/C=C/[C@@H](SCC(NC(=O)CCC(N)C(=O)O)C(=O)NCC(=O)O)[C@@H](O)CCCC(=O)O (stereo not given in full)	0%	7%	.	.	.	-5%
CCN(C(=O)c1cc2ccccc2oc1=O)c1cccc(C)c1	14µM*	-10%	21%[10 µM]	1%	?	?
CC[C@H]1CC[C@H]2[C@@H]3CC=C4C[C@H](OC(C)=O)[C@@H](N)C[C@@]4(C)[C@H]3CC[C@@]12C	6%[13.5 µM]	9%[14.2 µM]	7%[10 µM]	.	.	-6%
CCNc1ncc2nc(-c3cn(C)c4ccccc34)c(=O)n(CCC#N)c2n1	?	-8%	?	.	.	.
COc1cc(/C=N/NC(=S)NC2CC3C=CC2C3)cc(OC)c1OC (stereo not given)	2.5µM*	5%	-16%[10 µM]	-4%[9.22 µM]	.	.
O=C(c1cc2ccccc2o1)N1CCCCCC1	?	-2%	-3%[10 µM]	-20%	250	7.9µM*
O=C1CC(SC2=NCCS2)C(=O)N1c1ccc(Cl)cc1 (stereo not given)	?	10%	41%[10 µM]	1%	72	-14%
CCCc1ccc(C(=O)CCC(=O)O)cc1	7%	-6%	-3%	17%	-96*	-7%
O=C(CCN1C(=O)c2ccccc2C1=O)N1CCCCCC1	20µM*	-15%	-7%	-23%	16	16µM*
Cc1c(NC(=O)COC(=O)c2cc(-c3ccc(-c4ccccc4)cc3)nc3ccccc23)c(=O)n(-c2ccccc2)n1C	i	8%	-63%[10 µM]	3%	-113*	?
CN(C)CCCN(C(=O)c1sc2ccccc2c1Cl)c1nc2ccc(F)cc2s1	-15%	-25%	.	-16%	-94*	-14%
CCn1nnc(NC(=O)c2sc3ccccc3c2Cl)n1	3.2µM*	-7%	1%[10 µM]	-3%	-17	-17%
Nc1ccc2c(c1)N=[N+]([O-])c1cc(N)ccc1C2	3%	5%	30%[10 µM]	26%[9.22 µM]	.	.
Cc1onc(-c2c(F)cccc2Cl)c1C(=O)NC(=S)Nc1c(C)n(C)n(-c2ccccc2)c1=O	-10%	15%	-49%	3%[9.22 µM]	.	.
CN(C)C/C(Cl)=C(\Cl)c1ccccc1	7.1µM*	-16%	-8%	-3%	?	-23%
COCC(C)NC(=O)CCS(=O)(=O)c1nc(-c2ccc(OC)cc2)cc(C(F)(F)F)n1 (stereo not given)	-9%	3%	-23%[1.9 µM]	?	-88*	-26%
O=C(CCN1CCC(c2ccc(Cl)s2)=N1)c1ccc(Cl)s1	3.2µM*	-7%	9%[10 µM]	6%[9.22 µM]	.	.
CC12CCC(c3c(C(=O)Nc4nccs4)nn(-c4ccccc4)c31)C2(C)C (stereo not given)	4µM*	-20%	-3%	-4%	16	-21%
O=C(Nc1nccs1)c1ccc(-c2ccc(Cl)cc2Cl)o1	?	5%	-10%[10 µM]	?	?	?
CCOC(=O)N1CCN(C(=O)CSc2ccc3nnc(CCNC(=O)c4ccc(OC)cc4)n3n2)CC1	7.9µM*	-12%	9%	-2%	.	.
O=c1c(O)c(-c2ccc(O)cc2)oc2cc(O)cc(O)c12	-6%[20.9 µM]	5%	?	.	.	28µM*!
SMILES	ALDH1A1 inh	RGS12 GoLoco inh	HTT cytoprotect	HTT aggregate	PNC inhibitor	HPGD inh
CCOc1ccc(OCc2ccc(C(=O)OCc3ccccn3)o2)cc1	?	-8%	-12%	-5%	-13	25µM*
S=c1[nH]c(-c2ccccc2)cs1	3.5µM*	-3%	-31%	-4%	.	.
Cc1ccc(C)c(N2CCN(C(=O)Nc3ccc4c(c3)N(C)C(=O)CS4)CC2)c1	12%	31%	-52%	22µM*	.	.
C=CCCC	8%	8%	-5%	.	.	-3%
C=COCC1CN2C(CCC(C)C2c2ccc(Br)cc2)C(=O)O1 (stereo not given)	7%[13.5 µM]	.	14%[10 µM]	.	.	.
CCc1cc(=O)oc2cc(C)cc(O)c12	4.5µM*	3%	4%	?	-4	28µM*
CC(/C=N/NC(=O)Cc1cccn1C)=C\c1ccco1	14µM*	10%	12%[10 µM]	?	29	?
CCOc1ccc(NC(=O)CSc2nnc(-c3ccccc3)n2N)cc1	5%	-2%	-29%	7%	-3	-11%
COc1ccc(S(=O)(=O)N(CC(=O)NCCC(C)C)c2ccccc2)cc1OC	5%	6%	-66%	-2%	.	.
CCc1ccc(-c2csc3[n+]2CCN3C(C)=O)cc1	?	2%	28%	?	-5	14µM*
CCCC(C1=C(O)CC(C)(C)CC1=O)C1C(=O)CC(C)(C)CC1=O (stereo not given)	22µM*	-6%	2%[1.9 µM]	-20%	-12	0%
COC(=O)c1sccc1NC(=S)N1CCCCC1	7.9µM*	-11%	-10%	2%	-16	?
NC(=O)c1ccccc1Nc1nc2nc3ccccc3c(=O)n2cc1Br	.	4%	-12%[10 µM]	-22%[9.22 µM]	.	.
Nn1cnnc1N/N=C\c1ccc(-c2ccccc2[N+](=O)[O-])o1	25µM*	3%	-17%[10 µM]	-18%	?	-22%
COc1cc(C2CC(C(F)(F)F)n3ncc(C(=O)O)c3N2)cc(OC)c1OC (stereo not given)	11%	12%	15%	-2%	19	-9%
COC(=O)c1ccccc1NC(=O)COC(C)=O	5.6µM*	-2%	-5%	-1%	18	0%
COc1ccc(NS(=O)(=O)c2cccc(Cl)c2)cc1S(=O)(=O)N1CCCCC1	16µM*	0%	-23%[0.074 µM]	-14%	63	-9%
CCOC(=O)C1CCCN(C(=O)c2ccc3c(c2)N(Cc2ccccc2)C(=O)c2ccccc2S3=O)C1 (stereo not given)	20µM*	-7%	-5%	-3%	.	.
O=c1[nH]c(=O)n(-c2ccc(F)cc2)c2c1C(C(F)(F)F)(C(F)(F)F)N=C(c1ccc(F)cc1)N2	2%	12%	14%[10 µM]	3.2µM*	36	-6%
O=C(/C=C/c1ccc(Br)o1)Nc1nccs1	22µM*	26%	0%[10 µM]	5%	.	.
C=CC(C)(C)c1[nH]c2ccccc2c1C1=C(O)C(=O)C(c2c[nH]c3c(CC=C(C)C)cccc23)=C(O)C1=O	?	-6%	4%	.	.	25µM*
